An excerpt weighted towards active compounds, which were near 3.2% of everything screened.
EphB4 ephrin blk: blocks human EphB4 binding to ephrin-B2. 97,000 compounds, 0.15% hits. inhibition, % at 7 µM. EphB4 LBD / TNYL-RAW-Alexa532 peptide, fluorescence polarization. P54760;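 active means inhibition above the screen-wide mean inhibition plus 3 SD, cut at about 15% in these data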;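 further: 0% = DMSO wells and 100% = excess unlabeled TNYL-RAW peptide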
ERa SRC1 pot: ER-alpha (human) coactivator binding potentiation | P03372 | TR-FRET ERalpha-LBD/SRC-Cy5 coactivator binding, 2 h; 100 = basal binding, no effect | coactivator binding (% of control), % at 25.6 µM | 86,000 compounds, 1.3% hits | AID 639; in the data active means activity above about 200%;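 further: binding measured in presence of low estradiol as agonist stimulus; 0% = peptide alone without receptor and 100% = receptor with peptide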
ERb coact inh: blocks coactivator binding to human estrogen receptor beta; 86,000 compounds, 1.3% hits; inhibition, % at 25.6 µM; AID 633; TR-FRET ER-beta LBD / SRC1-Cy5 peptide binding; receptor agonist-loaded with 1 µM estradiol; Q92731;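 active means compounds whose percent inhibition of the receptor-coactivator binding signal exceeds about 50% in the single-dose screen, limit read from the data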;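 further: 0% = receptor plus peptide wells without compound and 100% = peptide-only wells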
MT1-MMP txn act: activates MT1-MMP transcription; 86,000 compounds, 0.16% hits; activation factor at 10 µM; AID 750; HT1080 MT1-MMP promoter luciferase reporter, luminescence, overnight; stronger effect = higher value;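 active means activation factor of at least 2 for MT1-MMP transcription at 10 µM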
ERa SRC1 inh: ER-alpha (human) coactivator binding inhibition; TR-FRET ER-alpha LBD / SRC-1 peptide, estradiol-bound; inhibition, % at 25.6 µM; 86,000 compounds, 1.7% hits; in the data active means inhibition above about 50%;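 further: 0% = receptor plus peptide control and 100% = peptide only without receptor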
Candida biofilm: kills Candida albicans biofilms. inhibition, % at 6 µM. AID 834. C. albicans biofilm + clotrimazole, Alamar Blue. 85,000 compounds, 0.14% hits;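 active means inhibition above 20%; inactive means inhibition below 20%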;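 further: preformed 24 hr biofilms exposed to compound for 48 hr; 0% = biofilm without compound and 100% = blank killed by clotrimazole plus chlorhexidine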
* marks the source's active call; other numbers are inactive results; / = no result given; [ ] = another dose, or the depositor's remark.

SMILES	EphB4 ephrin blk	ERa SRC1 pot	ERb coact inh	MT1-MMP txn act	ERa SRC1 inh	Candida biofilm
O=C(Cc1cccs1)Nc1ccc(-c2nnn(CC(=O)N3CCOCC3)n2)cc1	-5	16	93*	1.3	96*[fluorescence artefact?]	4
O=C(Nc1ccccc1N1CCCCC1)c1ccccc1F	-8	122	5	1	-9	4
Cc1cc(C(=O)OCC(=O)c2ccc(Br)s2)no1	-11	58	48	1	58*	1
COc1cc(NC(=O)COc2ccc(-n3cnnn3)cc2)c(OC)cc1Cl	-12	44	67*[fluorescence artefact?]	1	77*	4
COc1ccc(-c2nn(-c3ccccc3)cc2/C=N/N2C(=O)CSC2=S)cc1	3	313*[fluorescence artefact?]	-1	1.5	-21	9
COC(=O)c1cc(NC(=O)c2ccc(Cn3cc(Cl)cn3)o2)cc(C(=O)OC)c1	0	100	28	1.3	58*[fluorescence artefact?]	8
CCN1CCN(Cc2ccc(NC(=O)Nc3ccccc3)cc2)CC1	-1	/	/	0.9	/	/
Cc1oc2c(C)c(O)ccc2c(=O)c1-c1cnn(-c2ccccc2)c1	-6	181	60*[fluorescence artefact?]	0.9	70*[fluorescence artefact?]	2
O=C(CSc1cn(CCNC(=O)c2ccccc2)c2ccccc12)NCc1ccco1	1	92	14	1.1	7	22*
Cc1cc2nc(-c3cccnc3SCC(=O)NCc3ccco3)[nH]c2cc1C	-1	65	60*	0.8	69*[fluorescence artefact?]	8
c1ccc(Cn2nnnc2CN2CCN(Cc3ccc4c(c3)OCO4)CC2)cc1	4	209*	0	1	6	8
Cc1ccc(-n2ncc3c(=O)[nH]c(SCC(=O)N4CCN(c5ccccc5)CC4)nc32)cc1	5	151	53*[fluorescence artefact?]	1.1	21	7
O=C(c1cc2ccccc2oc1=O)N1CCN(Cc2ccc3c(c2)OCO3)CC1	1	92	-2	1	-1	5
C=CCc1cccc(/C=N/c2ncccc2O)c1O	8	63	58*[fluorescence artefact?]	1.3	22	0
Cc1ccc(NC(=O)c2ccc(-c3nn(C)c(=O)c4ccccc34)cc2)cc1	-4	138	17	1.1	36	3
COC(=O)[C@@]1(C)C=C[C@@H](Cc2ccccc2)N1C	/	/	/	1	/	/
C[C@]12CC[C@@H]3c4ccc(O)cc4CC[C@H]3[C@@H]1CC[C@@H]2O	/	/	/	1.1	/	6
O=C1Nc2ccc(S(=O)(=O)NCc3ccco3)c3cccc1c23	3	48	58*[fluorescence artefact?]	1.1	44	10
CCCn1c(=NC(C)=O)c(C#N)cc2c(=O)n3cccc(C)c3nc21	0	59	47	1.1	54*[fluorescence artefact?]	7
COc1ccc(-c2c(C#N)c(SCC(=O)Nc3ccccc3)nc3c2CCCC3)cc1	1	147	28	1	14	6
O=C(CCn1c(=O)oc2ccccc21)Nc1ccc2c(c1)OCCO2	/	108	2	/	9	-10
CCc1nc(SCC(=O)Nc2cc(C)on2)c2c(C)c(C)sc2n1	7	234*[fluorescence artefact?]	27	1	9	5
CC(=O)c1cccc(NC(=O)Cc2cccs2)c1	/	29	73*[fluorescence artefact?]	1.1	84*	5
CCCNS(=O)(=O)c1ccc(NC(=O)Cc2cccs2)cc1	-6	111	-1	1.3	-6	10
Cc1ccc(CNS(=O)(=O)c2ccc3oc(C(=O)O)c(C)c3c2)cc1	0	100	-17	1.1	-37	2
SMILES	EphB4 ephrin blk	ERa SRC1 pot	ERb coact inh	MT1-MMP txn act	ERa SRC1 inh	Candida biofilm
CCOC(=O)c1ccc2nc(NC(=O)c3ccco3)sc2c1	-6	105	-1	1.5	5	1
CC(=O)c1sc(N2C(=O)c3oc4ccccc4c(=O)c3C2c2ccc(C)o2)nc1C (stereo not drawn)	/	82	16	1.7	64*	2
Cc1ccc(-c2cc(-c3ccccc3)c(C#N)c(N)n2)o1	1	47	22	1	24	5
CCOC(=O)/C=C1\SCC(=O)N1Cc1nnc(-c2ccccc2Br)o1	-1	59	42	1	59*[fluorescence artefact?]	7
CCCS(=O)(=O)N1CCC(C(=O)NCCc2ccccc2)CC1	-11	/	/	1.1	/	/
COc1cc(CN2CCN(c3cccc(C)c3C)CC2)cc(Br)c1O	/	110	1	1.1	-6	6
O=C(COc1ccccc1Cl)N1CCN(c2ccc([N+](=O)[O-])c(N3CCOCC3)c2)CC1	-6	/	/	/	/	/
